Laboratory results reported in the supplement of paper PMC10849652.
Targets with a hit are over-represented here; the source holds about 8,800 in all. About 0.5% of all pairs of compound and target were hits.

What was measured:
Assay in all cases: log2 fold change, soluble protein after heating vs DMSO (PISA); higher = thermal stabilisation; K562 lysate, 10 uM; active = over 0.2 and 3.5 SD of the protein, either way, in both replicates (recomputed)
vemurafenib = compound: CCCS(=O)(=O)Nc1ccc(F)c(C(=O)c2c[nH]c3ncc(-c4ccc(Cl)cc4)cc23)c1F [vemurafenib]
Summary of the method: (§1)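 Thermal stability, expressed as log-two fold change relative to solvent controls, is given from duplicates. Crude K562 extract in PBS pH 7.4 with 1 mM MgCl2, at 1 mg/mL protein, was treated with 10 μM compound for 30 min and heated in aliquots for 3 min across 48°C-58°C. After pooling, adjustment to 0.5% NP-40 at 4°C and centrifugation at 21,000xg for 90 min, supernatant protein was measured by TMTpro 16plex LC-MS/MS with channel sums equalised.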

[1] = compound: CCCS(=O)(=O)Nc1ccc(F)c(C(=O)c2c[nH]c3ncc(Cl)cc23)c1F
Summary of the method: as §1

barasertib = compound: CCN(CCCOc1ccc2c(Nc3cc(CC(=O)Nc4cccc(F)c4)[nH]n3)ncnc2c1)CCOP(=O)(O)O [barasertib]
Summary of the method: as §1

[2] = compound: CC[C@@H]1C(=O)N(C)c2cnc(Nc3ccc(C(=O)NC4CCN(C)CC4)cc3OC)nc2N1C1CCCC1
Summary of the method: as §1

volasertib = compound: CC[C@@H]1C(=O)N(C)c2cnc(Nc3ccc(C(=O)N[C@H]4CC[C@H](N5CCN(CC6CC6)CC5)CC4)cc3OC)nc2N1C(C)C [volasertib]
Summary of the method: as §1

[3] = compound: CCn1c(C(=O)N(C2CC2)C2CC2)cc2c3c(ncn3C)c(Nc3cc(C)n(C)n3)nc21
Summary of the method: as §1

[4] = compound: CCn1cc(-c2ccnc3[nH]c(-c4cccc(CN(C)C)c4)cc23)c(-c2ccc(NC(=O)N(C)C)cc2)n1
Summary of the method: as §1

[5] = compound: CN1CCC(CNc2ccc3ncc(-c4cccc(OC(F)(F)F)c4)n3n2)CC1
Summary of the method: as §1

saracatinib = compound: CN1CCN(CCOc2cc(OC3CCOCC3)c3c(Nc4c(Cl)ccc5c4OCO5)ncnc3c2)CC1 [saracatinib]
Summary of the method: as §1

sotrastaurin = compound: CN1CCN(c2nc(C3=C(c4c[nH]c5ccccc45)C(=O)NC3=O)c3ccccc3n2)CC1 [sotrastaurin]
Summary of the method: as §1

Measured: log2 fold change

DPH5 isoform 5 (UniProt Q9H2P9)
Chain of UniProt Q9H2P9 (Q9H2P9 whole entry, looked up): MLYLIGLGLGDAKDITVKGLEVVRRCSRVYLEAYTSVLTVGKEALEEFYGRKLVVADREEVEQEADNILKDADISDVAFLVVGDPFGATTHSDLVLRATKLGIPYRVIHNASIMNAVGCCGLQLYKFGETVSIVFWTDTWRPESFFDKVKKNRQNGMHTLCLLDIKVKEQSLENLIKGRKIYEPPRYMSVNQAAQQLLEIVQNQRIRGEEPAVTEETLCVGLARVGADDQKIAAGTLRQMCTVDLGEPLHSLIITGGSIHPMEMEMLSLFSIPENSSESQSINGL
inactive: vemurafenib 0.144 | [1] 0.016 | barasertib -0.05 | [2] 0.16 | volasertib 0.273 | [3] -0.011 | [4] 0.182 | [5] 0.033 | saracatinib -0.029 | sotrastaurin 0.049

COG3 (UniProt Q96JB2)
Chain of UniProt Q96JB2 (Q96JB2 whole entry, looked up): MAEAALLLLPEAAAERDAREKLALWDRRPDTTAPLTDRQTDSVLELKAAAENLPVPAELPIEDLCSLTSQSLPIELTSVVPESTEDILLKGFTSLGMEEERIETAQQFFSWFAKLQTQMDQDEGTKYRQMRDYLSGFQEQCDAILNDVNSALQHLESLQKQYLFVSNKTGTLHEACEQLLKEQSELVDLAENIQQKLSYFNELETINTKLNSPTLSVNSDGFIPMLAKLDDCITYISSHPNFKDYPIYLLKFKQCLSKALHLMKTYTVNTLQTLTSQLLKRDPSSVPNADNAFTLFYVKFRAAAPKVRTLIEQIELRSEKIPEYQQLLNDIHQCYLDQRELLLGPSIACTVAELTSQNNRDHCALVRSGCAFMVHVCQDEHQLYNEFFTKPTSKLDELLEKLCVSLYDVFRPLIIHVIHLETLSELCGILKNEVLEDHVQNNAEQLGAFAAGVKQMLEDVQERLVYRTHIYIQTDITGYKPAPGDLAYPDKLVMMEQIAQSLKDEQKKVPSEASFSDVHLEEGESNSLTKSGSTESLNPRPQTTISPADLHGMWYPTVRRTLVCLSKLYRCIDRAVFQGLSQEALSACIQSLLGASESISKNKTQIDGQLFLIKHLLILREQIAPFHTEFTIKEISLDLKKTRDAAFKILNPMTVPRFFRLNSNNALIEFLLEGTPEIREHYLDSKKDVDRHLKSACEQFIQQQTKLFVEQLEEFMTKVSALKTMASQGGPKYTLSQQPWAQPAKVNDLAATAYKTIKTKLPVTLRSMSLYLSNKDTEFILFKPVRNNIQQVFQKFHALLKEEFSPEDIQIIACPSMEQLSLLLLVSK
inactive: vemurafenib 0.004 | [1] 0.012 | barasertib 0.041 | [2] -0.056 | volasertib -0.071 | [3] 0.042 | [4] -0.038 | [5] 0.012 | saracatinib 0.046 | sotrastaurin 0.008

CLPB isoform 2 (UniProt Q9H078)
inactive: vemurafenib 0.011 | [1] 0.023 | barasertib 0.026 | [2] 0.007 | volasertib -0.042 | [3] 0.044 | [4] 0.078 | [5] -0.045 | saracatinib 0.004 | sotrastaurin -0.012

CXorf38 (UniProt Q8TB03)
inactive: vemurafenib 0.017 | [1] -0.015 | barasertib -0.024 | [2] 0.038 | volasertib 0.013 | [3] -0.027 | [4] -0.059 | [5] 0.04 | saracatinib 0.105 | sotrastaurin 0.018

CLUH (UniProt O75153)
inactive: vemurafenib -0.03 | [1] 0.014 | barasertib 0.024 | [2] 0.012 | volasertib -0.02 | [3] -0.009 | [4] -0.024 | [5] 0.117 | saracatinib 0.011 | sotrastaurin 0.01

CUEDC2 (UniProt Q9H467)
Chain of UniProt Q9H467 (Q9H467 whole entry, looked up): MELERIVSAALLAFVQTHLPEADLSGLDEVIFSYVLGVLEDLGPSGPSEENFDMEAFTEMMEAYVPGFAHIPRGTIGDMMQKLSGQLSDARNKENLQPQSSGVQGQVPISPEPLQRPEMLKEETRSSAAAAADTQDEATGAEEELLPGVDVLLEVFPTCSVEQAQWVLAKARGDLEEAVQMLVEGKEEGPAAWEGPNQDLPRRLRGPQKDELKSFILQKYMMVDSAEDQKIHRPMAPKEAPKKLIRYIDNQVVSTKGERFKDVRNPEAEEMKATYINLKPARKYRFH
active: [4] 0.694
inactive: vemurafenib 0.06 | [1] 0.001 | barasertib 0.026 | [2] 0.038 | volasertib 0.027 | [3] -0.084 | [5] -0.07 | saracatinib 0.002 | sotrastaurin 0

DPM1 (UniProt O60762)
Chain of UniProt O60762 (O60762 whole entry, looked up): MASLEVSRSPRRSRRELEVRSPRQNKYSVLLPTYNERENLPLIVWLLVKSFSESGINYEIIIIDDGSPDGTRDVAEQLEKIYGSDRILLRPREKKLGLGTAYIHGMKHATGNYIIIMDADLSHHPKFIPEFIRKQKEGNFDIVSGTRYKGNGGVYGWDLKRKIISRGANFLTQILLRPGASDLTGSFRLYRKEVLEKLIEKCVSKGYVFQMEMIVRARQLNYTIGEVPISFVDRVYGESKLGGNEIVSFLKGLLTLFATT
inactive: vemurafenib 0.055 | [1] 0.004 | barasertib -0.021 | [2] 0.039 | volasertib 0.001 | [3] -0.012 | [4] -0.013 | [5] -0.058 | saracatinib 0.036 | sotrastaurin 0.028

DOK1 (UniProt Q99704)
Chain of UniProt Q99704 (Q99704 whole entry, looked up): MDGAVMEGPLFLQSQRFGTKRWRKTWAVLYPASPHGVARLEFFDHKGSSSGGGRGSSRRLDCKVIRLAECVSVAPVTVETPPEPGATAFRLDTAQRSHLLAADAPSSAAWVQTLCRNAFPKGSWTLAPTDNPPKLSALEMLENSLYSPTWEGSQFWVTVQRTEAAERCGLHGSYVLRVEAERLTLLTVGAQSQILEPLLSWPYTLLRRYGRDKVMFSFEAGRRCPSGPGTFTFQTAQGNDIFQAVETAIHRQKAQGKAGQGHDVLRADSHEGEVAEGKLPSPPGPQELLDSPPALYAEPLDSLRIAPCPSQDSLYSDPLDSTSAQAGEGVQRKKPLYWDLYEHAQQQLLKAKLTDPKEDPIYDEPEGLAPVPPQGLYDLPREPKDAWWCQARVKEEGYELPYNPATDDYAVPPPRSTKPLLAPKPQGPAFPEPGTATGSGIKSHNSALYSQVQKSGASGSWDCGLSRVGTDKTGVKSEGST
inactive: vemurafenib 0.028 | [1] 0.061 | barasertib -0.027 | [2] -0.113 | volasertib -0.026 | [3] 0.021 | [4] -0.055 | [5] 0.101 | saracatinib 0.024 | sotrastaurin 0.029

COG5 isoform 2 (UniProt Q9UP83)
inactive: vemurafenib 0.001 | [1] 0.06 | barasertib -0.116 | [2] -0.056 | volasertib -0.084 | [3] -0.007 | [4] -0.02 | [5] 0.01 | saracatinib 0.057 | sotrastaurin 0.08

CTPS2 (UniProt Q9NRF8)
Chain of UniProt Q9NRF8 (Q9NRF8 whole entry, looked up): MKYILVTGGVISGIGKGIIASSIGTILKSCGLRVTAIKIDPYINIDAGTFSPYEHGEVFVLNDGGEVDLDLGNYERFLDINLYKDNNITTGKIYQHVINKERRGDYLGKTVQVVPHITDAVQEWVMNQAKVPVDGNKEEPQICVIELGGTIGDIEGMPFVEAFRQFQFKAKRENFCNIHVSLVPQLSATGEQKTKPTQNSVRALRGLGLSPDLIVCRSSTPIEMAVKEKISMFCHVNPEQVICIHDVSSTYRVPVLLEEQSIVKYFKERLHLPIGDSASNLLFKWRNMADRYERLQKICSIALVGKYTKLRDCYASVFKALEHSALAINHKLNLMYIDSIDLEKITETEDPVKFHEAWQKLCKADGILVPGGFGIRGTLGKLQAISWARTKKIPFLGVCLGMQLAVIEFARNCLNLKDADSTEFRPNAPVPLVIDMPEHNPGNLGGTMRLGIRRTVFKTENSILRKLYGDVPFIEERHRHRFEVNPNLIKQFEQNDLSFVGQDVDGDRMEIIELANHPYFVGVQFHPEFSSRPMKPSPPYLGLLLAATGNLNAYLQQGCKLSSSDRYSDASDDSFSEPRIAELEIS
inactive: vemurafenib 0.002 | [1] 0.01 | barasertib 0.015 | [2] -0.028 | volasertib -0.009 | [3] 0.011 | [4] -0.041 | [5] 0.058 | saracatinib 0.012 | sotrastaurin -0.044

DHRS3 (UniProt O75911)
Chain of UniProt O75911 (O75911 whole entry, looked up): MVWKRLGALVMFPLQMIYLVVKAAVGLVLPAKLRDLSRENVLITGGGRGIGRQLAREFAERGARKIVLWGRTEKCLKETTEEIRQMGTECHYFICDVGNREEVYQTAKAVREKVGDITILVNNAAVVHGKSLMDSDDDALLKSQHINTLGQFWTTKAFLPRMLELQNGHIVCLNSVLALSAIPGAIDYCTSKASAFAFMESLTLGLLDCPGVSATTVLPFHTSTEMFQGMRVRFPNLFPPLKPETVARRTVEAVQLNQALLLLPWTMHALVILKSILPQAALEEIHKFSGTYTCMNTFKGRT
inactive: vemurafenib 0.082 | [1] 0.012 | barasertib -0.01 | [2] -0.03 | volasertib 0.033 | [3] -0.041 | [4] -0.061 | [5] 0.034 | saracatinib 0.029 | sotrastaurin 0.013

CYCS (UniProt P99999)
inactive: vemurafenib -0.011 | [1] -0.001 | barasertib -0.01 | [2] 0.061 | volasertib 0.041 | [3] 0.018 | [4] -0.025 | [5] 0.052 | saracatinib 0.008 | sotrastaurin -0.017

CIAO2A (UniProt Q9H5X1)
Chain of UniProt Q9H5X1 (Q9H5X1 whole entry, looked up): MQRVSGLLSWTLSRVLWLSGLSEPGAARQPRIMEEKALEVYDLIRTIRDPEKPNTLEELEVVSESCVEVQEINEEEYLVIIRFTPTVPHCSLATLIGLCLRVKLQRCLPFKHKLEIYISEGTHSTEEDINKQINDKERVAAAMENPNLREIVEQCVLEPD
inactive: vemurafenib -0.028 | [1] -0.032 | barasertib 0.094 | [2] -0.042 | volasertib -0.007 | [3] 0.026 | [4] 0.233 | [5] -0.203 | saracatinib 0.033 | sotrastaurin 0.034

CHMP4A isoform 2 (UniProt Q9BY43)
active: [4] -0.278
inactive: vemurafenib 0 | [1] -0.002 | barasertib -0.053 | [2] 0.064 | volasertib 0.039 | [3] -0.002 | [5] 0.222 | saracatinib 0.048 | sotrastaurin 0.024

CMPK2 (UniProt Q5EBM0)
Chain of UniProt Q5EBM0 (Q5EBM0 whole entry, looked up): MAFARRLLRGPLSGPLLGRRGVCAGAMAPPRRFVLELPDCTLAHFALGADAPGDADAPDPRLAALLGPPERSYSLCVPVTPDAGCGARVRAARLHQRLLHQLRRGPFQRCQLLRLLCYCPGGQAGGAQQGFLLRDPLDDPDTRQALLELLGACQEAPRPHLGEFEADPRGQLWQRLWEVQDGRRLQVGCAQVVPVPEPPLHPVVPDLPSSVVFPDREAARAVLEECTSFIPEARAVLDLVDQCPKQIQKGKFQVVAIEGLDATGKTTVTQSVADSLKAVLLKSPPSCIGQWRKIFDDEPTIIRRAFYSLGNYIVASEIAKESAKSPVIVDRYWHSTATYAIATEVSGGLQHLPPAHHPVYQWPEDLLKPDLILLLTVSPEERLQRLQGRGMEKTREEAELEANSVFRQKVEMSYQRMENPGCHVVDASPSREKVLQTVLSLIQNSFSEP
inactive: vemurafenib 0.026 | [1] 0.048 | barasertib 0.155 | [2] 0.018 | volasertib 0.015 | [3] -0.03 | [4] -0.001 | [5] 0.007 | saracatinib 0.006 | sotrastaurin -0.019

COQ9 (UniProt O75208)
Chain of UniProt O75208 (O75208 whole entry, looked up): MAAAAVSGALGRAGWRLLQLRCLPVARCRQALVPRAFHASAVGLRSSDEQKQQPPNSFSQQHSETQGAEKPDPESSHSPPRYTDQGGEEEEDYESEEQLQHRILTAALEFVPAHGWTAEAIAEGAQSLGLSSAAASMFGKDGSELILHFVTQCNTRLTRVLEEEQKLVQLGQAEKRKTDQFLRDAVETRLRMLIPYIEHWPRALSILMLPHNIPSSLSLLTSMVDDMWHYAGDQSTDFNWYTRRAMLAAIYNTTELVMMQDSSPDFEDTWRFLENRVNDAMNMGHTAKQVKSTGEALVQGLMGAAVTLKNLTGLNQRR
active: barasertib 0.275
inactive: vemurafenib -0.023 | [1] 0.126 | [2] 0 | volasertib -0.012 | [3] 0.002 | [4] 0.015 | [5] -0.066 | saracatinib -0.001 | sotrastaurin -0.101

DLG3 isoform 2 (UniProt Q92796)
inactive: vemurafenib 0.109 | [1] 0.005 | barasertib 0.047 | [2] -0.128 | volasertib -0.006 | [3] -0.057 | [4] -0.14 | [5] 0.038 | saracatinib 0.004 | sotrastaurin 0.043

COTL1 (UniProt Q14019)
active: [4] 0.37
inactive: vemurafenib -0.002 | [1] -0.017 | barasertib -0.068 | [2] 0.019 | volasertib 0.02 | [3] 0.027 | [5] -0.076 | saracatinib -0.019 | sotrastaurin -0.045

CKAP5 (UniProt Q14008)
inactive: vemurafenib -0.023 | [1] -0.013 | barasertib 0.003 | [2] -0.002 | volasertib -0.021 | [3] 0.022 | [4] -0.016 | [5] -0.033 | saracatinib 0.005 | sotrastaurin 0.025

CSNK2A2 (UniProt P19784)
Chain of UniProt P19784 (P19784 whole entry, looked up): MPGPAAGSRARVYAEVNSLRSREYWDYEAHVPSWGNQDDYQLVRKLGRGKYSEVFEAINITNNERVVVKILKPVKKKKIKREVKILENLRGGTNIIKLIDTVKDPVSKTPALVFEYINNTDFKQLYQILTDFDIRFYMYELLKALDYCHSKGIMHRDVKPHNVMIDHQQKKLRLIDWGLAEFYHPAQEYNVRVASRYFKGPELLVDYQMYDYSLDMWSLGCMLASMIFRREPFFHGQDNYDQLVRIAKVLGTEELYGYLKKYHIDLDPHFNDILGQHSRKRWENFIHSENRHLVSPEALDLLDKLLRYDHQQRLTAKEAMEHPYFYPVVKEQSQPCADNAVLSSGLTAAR
inactive: vemurafenib -0.219 | [1] -0.005 | barasertib -0.044 | [2] -0.031 | volasertib -0.082 | [3] 0.011 | [4] -0.092 | [5] 0.418 | saracatinib 0 | sotrastaurin 0.023

CHEK2 (UniProt O96017)
inactive: vemurafenib -0.059 | [1] 0.042 | barasertib 0.087 | [2] -0.06 | volasertib -0.044 | [3] 0.051 | [4] 0.08 | [5] -0.057 | saracatinib -0.036 | sotrastaurin 0

COG7 (UniProt P83436)
inactive: vemurafenib 0.003 | [1] 0.018 | barasertib 0.017 | [2] -0.054 | volasertib -0.076 | [3] -0.003 | [4] -0.209 | [5] -0.019 | saracatinib 0.05 | sotrastaurin 0.039

DOCK10 (UniProt Q96BY6)
active: [4] -0.747
inactive: vemurafenib 0.095 | [1] -0.008 | barasertib -0.054 | [2] 0.085 | volasertib 0.027 | [3] 0.043 | [5] 0.387 | saracatinib 0.001 | sotrastaurin 0.007

CKS1B (UniProt P61024)
inactive: vemurafenib -0.047 | [1] -0.029 | barasertib 0.029 | [2] -0.031 | volasertib -0.018 | [3] -0.017 | [5] -0.268 | saracatinib 0.044 | sotrastaurin 0.025
active: [4] 0.391

COX20 isoform 2 (UniProt Q5RI15)
active: [4] 0.623
inactive: vemurafenib 0.011 | [1] -0.011 | barasertib -0.329 | [2] 0.144 | volasertib 0.021 | [3] -0.015 | [5] -0.232 | saracatinib -0.015 | sotrastaurin 0.001

COPZ1 isoform 4 (UniProt P61923)
inactive: vemurafenib -0.054 | [1] -0.004 | barasertib 0.111 | [2] 0.022 | volasertib 0.019 | [3] 0.004 | [4] -0.015 | [5] -0.187 | saracatinib 0.018 | sotrastaurin 0.01

DNAJC1 (UniProt Q96KC8)
Chain of UniProt Q96KC8 (Q96KC8 whole entry, looked up): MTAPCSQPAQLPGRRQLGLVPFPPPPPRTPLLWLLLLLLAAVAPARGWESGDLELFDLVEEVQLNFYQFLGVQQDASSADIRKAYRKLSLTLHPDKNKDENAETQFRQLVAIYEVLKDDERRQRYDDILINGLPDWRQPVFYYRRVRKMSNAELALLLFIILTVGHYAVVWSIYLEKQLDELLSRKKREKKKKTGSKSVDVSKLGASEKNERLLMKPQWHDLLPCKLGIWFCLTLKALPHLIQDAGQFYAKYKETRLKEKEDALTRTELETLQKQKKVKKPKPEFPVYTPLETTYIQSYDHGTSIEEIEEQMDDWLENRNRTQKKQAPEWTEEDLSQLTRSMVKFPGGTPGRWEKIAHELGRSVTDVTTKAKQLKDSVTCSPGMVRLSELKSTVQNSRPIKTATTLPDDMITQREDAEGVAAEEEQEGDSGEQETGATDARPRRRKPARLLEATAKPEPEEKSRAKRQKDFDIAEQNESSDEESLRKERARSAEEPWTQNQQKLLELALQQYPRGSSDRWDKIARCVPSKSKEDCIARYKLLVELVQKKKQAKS
inactive: vemurafenib -0.019 | [1] 0.006 | barasertib 0.053 | [2] 0.017 | volasertib -0.012 | [3] 0.067 | [4] 0.033 | saracatinib 0.029 | sotrastaurin -0.002
active: [5] -0.293
